Source: the supplement of paper PMC12669032
Values without a mark were called inactive.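 Rule for the calls: active = AUC reduced over 20% with Padj below 0.05 in at least 2 of 3 replicates; inactive = otherwise.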

Experiments:
Assay in all cases: growth AUC relative to DMSO control (median of replicates) (fraction); higher = more growth (less inhibition), active = hit call of the paper
Details in all cases: 20 µM; 24 h
Akkermansia muciniphila = test system: Akkermansia muciniphila
Summary of the method: (§1)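 Area under the growth curve was normalised to the plate median of solvent-only wells, or to row and column medians on the industrial chemical plate. Growth curves came from anaerobic gut bacterial monocultures in mGAM at 37 °C, seeded at OD600 0.05 with 20 µM compound (1% DMSO), and read at OD600 hourly for 24 h with the minimum OD set to 0. The value is the median of three biological replicates grown on separate days.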

Bacteroides caccae = test system: Bacteroides caccae
Summary of the method: as §1

Bacteroides clarus = test system: Bacteroides clarus
Summary of the method: as §1

Bacteroides dorei = test system: Bacteroides dorei
Summary of the method: as §1

Bacteroides stercoris = test system: Bacteroides stercoris
Summary of the method: as §1

[1] = test system: Bacteroides thetaiotaomicron
Summary of the method: as §1

Bacteroides uniformis = test system: Bacteroides uniformis
Summary of the method: as §1

[2] = test system: Bifidobacterium longum subsp. longum
Summary of the method: as §1

Clostridium difficile = test system: Clostridium difficile
Summary of the method: as §1

Collinsella aerofaciens = test system: Collinsella aerofaciens
Summary of the method: as §1

Coprococcus comes = test system: Coprococcus comes
Summary of the method: as §1

Escherichia coli ED1a = test system: Escherichia coli ED1a
Summary of the method: as §1

Escherichia coli IAI1 = test system: Escherichia coli IAI1
Summary of the method: as §1

Eubacterium rectale = test system: Eubacterium rectale
Summary of the method: as §1

[3] = test system: Fusobacterium nucleatum subsp. animalis
Summary of the method: as §1

Lactobacillus gasseri = test system: Lactobacillus gasseri
Summary of the method: as §1

Lactobacillus paracasei = test system: Lactobacillus paracasei
Summary of the method: as §1

Odoribacter splanchnicus = test system: Odoribacter splanchnicus
Summary of the method: as §1

[4] = test system: Parabacteroides distasonis
Summary of the method: as §1

Parabacteroides merdae = test system: Parabacteroides merdae
Summary of the method: as §1

SMILES	growth AUC (Akkermansia muciniphila)	growth AUC (Bacteroides caccae)	growth AUC (Bacteroides clarus)	growth AUC (Bacteroides dorei)	growth AUC (Bacteroides stercoris)	growth AUC [1]	growth AUC (Bacteroides uniformis)	growth AUC [2]	growth AUC (Clostridium difficile)	growth AUC (Collinsella aerofaciens)	growth AUC (Coprococcus comes)	growth AUC (Escherichia coli ED1a)	growth AUC (Escherichia coli IAI1)	growth AUC (Eubacterium rectale)	growth AUC [3]	growth AUC (Lactobacillus gasseri)	growth AUC (Lactobacillus paracasei)	growth AUC (Odoribacter splanchnicus)	growth AUC [4]	growth AUC (Parabacteroides merdae)
COc1ccc(/C(=C/C(=O)N2CCOCC2)c2ccc(Cl)cc2)cc1OC	1.1	0.962	1	0.93	1.33	0.978	0.954	1.04	0.932	0.93	0.985	1.01	1.02	1.12	1.06	0.961	1.06	0.823	0.993	0.993
CCCCOC(=O)N(C)SN(C)C(=O)Oc1cccc2c1OC(C)(C)C2	1.03	1.02	0.969	1.01	1.08	1.04	1	1.11	0.992	1.01	1	1.07	1.01	1.2	0.942	0.966	1.05	1.03	1.03	1.01
CCc1nn(C)c(C(=O)NCc2ccc(Oc3ccc(C)cc3)cc2)c1Cl	0.877	0.935	0.932	0.974	0.633	0.967	0.984	0.81	1.04	0.952	0.959	0.986	0.997	0.96	0.952	1.1	0.942	0.896	0.947	0.975
COP(=S)(OC)Oc1cc(Cl)c(Cl)cc1Cl	1.09	0.936	1.02	0.947	1.17	1.03	0.939	0.947	1.02	1.04	0.979	1	0.971	0.945	1.06	1	1.02	0.88	0.936	0.983
CNC(=O)Oc1ccccc1C(C)C	1.08	1.01	1.04	1.03	1.23	1.01	1.01	0.965	1.02	0.986	1.04	1.01	1.02	1.07	1.07	1.04	0.861	1.03	0.998	1.03
COC(=O)/C(C)=C/OP(=S)(OC)OC	0.968	0.992	0.963	0.985	1.02	0.978	0.96	1.02	0.984	1.03	0.989	0.987	0.97	0.95	1.01	1.06	1.07	0.95	1.03	0.999
CCCOc1nn(C(=O)[N-]S(=O)(=O)c2ccccc2C(=O)OC)c(=O)n1C.[Na+]	0.978	1.02	0.979	1.02	1.13	0.992	0.972	1.01	0.994	1.02	0.988	0.994	1.02	1.08	1.12	0.968	0.977	1.1	1.02	0.999
COC(=O)NCc1cc(/C(C)=N/OCc2cccc(C)n2)ccc1Cl	1.06	0.965	0.947	0.946	0.972	0.944	0.808	0.981	0.956	1.01	1.03	1.01	0.972	0.998	0.933	0.911	0.969	1.01	0.919	0.955
CCCCCCCCCc1ccc(O)cc1	1.02	1.03	0.739 (active)	1.01	0.0469 (active)	1.01	0.289 (active)	0.929	1.03	0.925	0.989	0.998	1.01	0.968	0.989	0.904	1.01	0.841	0.885	0.971
O=[N+]([O-])c1cc(Cl)ccc1Cl	1.04	0.998	0.977	0.986	1.03	0.989	1.02	1.01	0.995	0.964	0.935	0.983	0.979	1.04	1.04	0.872	1.05	1.04	1.01	0.987
CNC(=O)c1cc(Cl)cc(C)c1NC(=O)c1cc(Br)nn1-c1ncccc1Cl	0.893	1	0.952	0.999	0.946	0.967	0.976	0.969	0.964	1.02	0.991	0.988	0.995	0.961	0.867	1.03	0.961	0.926	1.01	0.98
O=C(NC(=O)c1c(F)cccc1F)Nc1ccc(OC(F)(F)C(F)OC(F)(F)F)c(Cl)c1 (stereo not given)	0.979	0.991	1.01	1.03	0.982	0.974	0.997	1	0.985	0.971	1	1.05	1	0.99	0.986	1.49	0.958	0.983	1.02	0.997
O=C(NC(=O)c1c(F)cccc1F)Nc1cc(Cl)c(Oc2ncc(C(F)(F)F)cc2Cl)c(Cl)c1	1.02	0.996	0.997	0.988	1.07	1.03	0.977	1.14	1	1.11	1.02	1.02	0.991	1.01	1.02	1.16	1.02	1.02	1.02	1.02
Cc1nc(N(C)C)nc(OC(=O)N(C)C)c1C	1.02	0.997	0.989	1.05	1.05	1.02	0.977	0.826	1.05	1.04	1.01	0.998	0.992	0.98	1	1.1	0.978	1.01	1.03	1.04
CS(=O)(=O)c1cc(C(F)(F)F)ccc1C(=O)c1cnoc1C1CC1	1	1.08	1.01	1.02	0.921	1.02	0.994	0.982	1.05	1	1.02	1.01	1.01	1.04	0.93	1.04	0.826	1.1	1.05	1.02
Fc1ccc(Oc2ccnc3cc(Cl)cc(Cl)c23)cc1	0.94	0.899	0.918	1.05	0.806	0.887	0.875	0.905	1.08	0.967	0.969	0.977	0.97	0.845	0.921	0.984	0.672	1	0.966	0.876
